In the supplement of paper PMC10981050:
Values joined by “and” are separate entries in the source; they are usually repeats but may differ in a detail not shown here. Equal values may be shown once. Where a name gives a salt, the structure may show the parent alone.

How the values were obtained:
Assay in all cases: cell viability relative to vehicle control; higher = less cytotoxic
Conditions in all cases: 10 µM
K562 = system: K562
Summary of the method: (§1)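 Mutant clones made by CRISPR editing and their isogenic wild-type counterparts, from four leukaemia lines, were exposed to a single 10 µM dose of each library compound for 48 h. The supernatant was then removed and CellTiter-Glo luminescence was read. Viability was reported as percent of the on-plate vehicle control.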

MARIMO = system: MARIMO
Summary of the method: as §1

MOLM14 = system: MOLM14
Summary of the method: as §1

OCI-AML2 = system: OCI-AML2
Summary of the method: as §1

SMILES	cell viability (K562; SRSF2 genotype: SRSF2 P95H/wt)	cell viability (K562; SRSF2 genotype: SRSF2 wt/wt)	cell viability (MARIMO; SRSF2 genotype: SRSF2 P95H/wt)	cell viability (MARIMO; SRSF2 genotype: SRSF2 wt/wt)	cell viability (MOLM14; SRSF2 genotype: SRSF2 P95H/wt)	cell viability (MOLM14; SRSF2 genotype: SRSF2 wt/wt)	cell viability (OCI-AML2; SRSF2 genotype: P95H/wt)	cell viability (OCI-AML2; SRSF2 genotype: wt/wt)
Clc1ccc(C2(c3ccc(-c4cn[nH]c4)cc3)CCNCC2)cc1	44.6% and 48.5%	34.5%	40.3%	45%	24.2%	12.5%	21.6%	27.4%
O=C(Nc1ccc2c(O)cc(S(=O)(=O)O)cc2c1)Nc1ccc2c(O)cc(S(=O)(=O)O)cc2c1 [AMI-1, free acid]	105% and 92.6%	109%	100%	110%	103%	108%	109%	112%
C[C@H](CC(=O)C[C@@H](C)[C@H]1C[C@H](O)[C@@]2(C)C3=C(C(=O)C[C@]12C)[C@@]1(C)CCC(=O)C(C)(C)[C@@H]1C[C@@H]3O)C(=O)O [Ganoderic acid A]	102% and 109%	103%	104%	104%	99.5%	102%	102%	111%
CC(C)(C)C(O)C(=Cc1ccc(Cl)cc1)n1cncn1 (stereo not drawn) [Uniconazole]	95.8% and 99.3%	96.5%	92.2%	101%	93.9%	105%	93.8%	91.2%
COc1cc2c(=O)c3c(O)c([C@@H]4O[C@H](CO[C@@H]5OC[C@](O)(CO)[C@H]5O)[C@@H](O)[C@H](O)[C@H]4O)c(O)cc3oc2cc1O [Polygalaxanthone III]	99.2% and 105%	98%	100%	98.8%	101%	98.4%	105%	97.3%
C=C1CC[C@H]2C(=C)CC[C@H]3C(=C)C(=O)O[C@@H]3[C@@H]12 [Dehydrocostus Lactone]	25.2% and 23.9%	30.8%	13.7%	16.1%	8.31%	11.1%	3.84%	6.64%
O=C(O)c1ccc(C=C2SC(=S)N(c3cccc(C(F)(F)F)c3)C2=O)cc1	94.1% and 97.2%	95.1%	94.3%	105%	90.2%	99.7%	95.5%	97.9%
N/N=c1\[nH][nH]/c(=N\N)c2ccccc12 [Dihydralazine sulphate]	93.9% and 93.2%	95.5%	95.3%	94.3%	106%	103%	93%	95.4%
O=c1ccn([C@@H]2O[C@H](CO)[C@@H](O)[C@H]2O)c(=O)[nH]1 [Uridine]	105% and 90%	94.1%	81.2%	92.2%	82.8%	90%	78.3%	92.8%
O=C1NC(=O)/C(=C/c2ccc(-c3ccc(F)cc3O)o2)S1	94.7% and 95.1%	88.4%	75.9%	79.2%	89.3%	100%	62.3%	59%
CC1(C)CC(=O)c2c(C(F)(F)F)nn(-c3ccc(C(N)=O)c(N[C@H]4CC[C@H](O)CC4)c3)c2C1	23.7% and 29.5%	27.1%	30.9%	25.9%	3.24%	4.55%	13.9%	21.4%
NC(=O)[C@@H](CCC(F)(F)F)N(Cc1ccc(-c2ncon2)cc1F)S(=O)(=O)c1ccc(Cl)cc1	92.5% and 98.1%	93.9%	84.8%	96.6%	88.2%	97.9%	106%	104%
Nc1ncnc2c1c(I)cn2C1OC(CO)C(O)C1O (stereo not drawn) [5-Iodotubercidin]	4.74% and 10.8%	6.66%	12.2%	5.58%	0.78%	0.42%	2.92%	13.1%
Nc1cc(F)ccc1NC(=O)/C=C/c1cnn(C/C=C/c2ccccc2)c1	89.5% and 93.8%	83.6%	77.8%	100%	90.5%	94.2%	104%	87.4%
OCCOCCN1CCN(C(c2ccccc2)c2ccc(Cl)cc2)CC1 (stereo not drawn) [Hydroxyzine pamoate]	88.7% and 98%	100%	79.8%	91.8%	79.9%	96.4%	87.9%	94.6%
COc1cc2ncnc(Nc3ccc(F)c(Cl)c3)c2cc1NC(=O)/C=C/CN1CCCCC1	63.7% and 73.8%	87.8%	55.2%	58.2%	26.9%	54.4%	20.2%	37.2%
O=C(O)CCn1c(O)c(C2=c3cc(Cl)ccc3=NC2=O)sc1=S	87.5% and 92.5%	88.2%	84.1%	88.7%	71.7%	83.2%	107%	116%
NS(=O)(=O)c1cc(Cl)c(Cl)c(S(N)(=O)=O)c1 [Dichlorphenamide (Diclofenamide)]	108% and 97%	95.9%	91.9%	102%	105%	99.6%	93.4%	103%
CN[C@H]1C(=O)N[C@@H]2Cc3ccc(cc3)Oc3cc4cc(c3O[C@@H]3O[C@H](C(=O)O)[C@@H](O)[C@H](O)[C@H]3NC(=O)CCCCCCCCC(C)C)Oc3ccc(cc3Cl)[C@@H](O)[C@@H]3NC(=O)[C@H](NC(=O)[C@@H]4NC(=O)[C@@H](NC2=O)c2cc(cc(O)c2Cl)Oc2cc1ccc2O)c1ccc(O)c(c1)-c1c(O[C@H]2O[C@H](CO)[C@@H](O)[C@H](O)[C@@H]2O)cc(O)cc1[C@@H](C(=O)NCCCN(C)C)NC3=O [Dalbavancin]	97.1% and 89.6%	94.9%	95.8%	103%	96.6%	97.9%	86.5%	106%
CCOC(=O)c1[nH]c2cc(Cl)ccc2c1C(C(=O)NC(C)(C)C)N(C=O)Cc1ccc(Cl)cc1 (stereo not drawn)	78.9% and 75.1%	75.3%	68.1%	74.4%	44.1%	57.5%	77.3%	64.2%
O=NN(CCCl)C(=O)NC1CCCCC1 [Lomustine (CeeNU)]	95% and 113%	111%	100%	99.9%	84%	97.9%	97.2%	105%

SMILES	cell viability (K562; SRSF2 genotype: SRSF2 P95H/wt)	cell viability (K562; SRSF2 genotype: SRSF2 wt/wt)	cell viability (MARIMO; SRSF2 genotype: SRSF2 P95H/wt)	cell viability (MARIMO; SRSF2 genotype: SRSF2 wt/wt)	cell viability (MOLM14; SRSF2 genotype: SRSF2 P95H/wt)	cell viability (MOLM14; SRSF2 genotype: SRSF2 wt/wt)	cell viability (OCI-AML2; SRSF2 genotype: P95H/wt)	cell viability (OCI-AML2; SRSF2 genotype: wt/wt)
COc1ccc(-c2coc3cc(O)cc(O)c3c2=O)cc1 [Biochanin A (4-Methylgenistein)]	97.6% and 85.7%	85.2%	79.3%	90%	96.5%	91.3%	82.5%	79.5%
Oc1ccc(CC2NCCc3cc(O)c(O)cc32)cc1 (stereo not drawn) [Higenamine hydrochloride]	92.4% and 103%	98%	105%	98.5%	79.8%	89.7%	94.9%	102%
Cc1c(C(=O)Nc2ccc(N3C[C@@H](C)O[C@@H](C)C3)nc2)cccc1-c1ccc(OC(F)(F)F)cc1 [LDE225 (NVP-LDE225, Erismodegib)]	82.9% and 91.2%	91.9%	86.2%	102%	87.7%	95.9%	77.6%	85%
OCC(CO)N[C@H]1C[C@](O)(CO)[C@@H](O)[C@H](O)[C@H]1O [Voglibose]	96.2% and 91.4%	96.6%	98.1%	104%	99.7%	97.5%	92.3%	109%
CN(CCOc1ccc(CC2SC(=O)NC2=O)cc1)c1ccccn1 (stereo not drawn) [Rosiglitazone HCl]	100% and 101%	97.4%	102%	115%	103%	109%	102%	105%
CCCC(CCC)C(N)=O [Valpromide]	96.1% and 94.6%	100%	99.5%	101%	102%	99.5%	95%	107%
NS(=O)(=O)c1ccccc1 [Benzenesulfonamide]	100% and 106%	109%	97.9%	109%	96.5%	106%	107%	91.7%
Cc1ccc(NC(=O)c2ccc(CN3CCN(C)CC3)cc2)cc1Nc1nccc(-c2cccnc2)n1 [Imatinib Mesylate (STI571)]	11.9% and 25.7%	16.7%	103%	104%	80.7%	94%	82.3%	78%
Nc1cc[nH]c(=O)n1 [Cytosine]	102% and 93.8%	99.5%	102%	110%	107%	104%	102%	107%
COC(=O)N[C@H](C(=O)N1CC2(CC2)C[C@H]1c1nc(-c2ccc3c(c2)C(F)(F)c2cc(-c4ccc5[nH]c([C@@H]6[C@H]7CC[C@H](C7)N6C(=O)[C@@H](NC(=O)OC)C(C)C)nc5c4)ccc2-3)c[nH]1)C(C)C [Ledipasvir (GS5885)]	84.9% and 87.8%	84.3%	86.4%	90.2%	73.7%	84.3%	87.9%	91.8%
C[C@@H]1O[C@@H](O[C@H]2[C@H](Oc3cc(O)c(C(=O)CCc4ccc(O)cc4)c(O)c3)O[C@H](CO)[C@@H](O)[C@@H]2O)[C@H](O)[C@H](O)[C@H]1O [Naringin Dihydrochalcone (Naringin DC)]	99.7% and 107%	94.5%	102%	105%	98.4%	104%	96.8%	111%
COc1cc(C(=O)NS(=O)(=O)c2ccccc2C)ccc1Cc1cn(C)c2ccc(NC(=O)OC3CCCC3)cc12 [Zafirlukast (Accolate)]	97.3% and 96.5%	92.8%	96%	110%	94.3%	97%	94.4%	104%
O=C(O)c1cc(=O)cc(C(=O)O)o1 [Chelidonic acid]	105%	113%	110%	106%	101%	107%	110%	105%
Cc1cc(C)nc(NS(=O)(=O)c2ccc(N)cc2)n1 [Sulfamethazine Sodium Salt]	105% and 99.9%	102%	106%	106%	100%	106%	88.5%	113%
Cc1ccc(-c2csc(NC(=O)c3ccccc3)n2)c(C)c1	80.3% and 83.3%	81.5%	76.2%	81%	94.1%	92.7%	63.8%	66.8%
NS(=O)(=O)Cc1noc2ccccc12 [Zonisamide]	90.4% and 88.2%	89.5%	85%	98%	91.8%	90.3%	84.7%	95.2%
COc1cc(C(=O)N(CCCc2ccccc2)Cc2ccc(CC(=O)O)cc2)cc(OC)c1C	95.6% and 98%	99.5%	105%	109%	101%	99.4%	101%	100%
COc1c(C)c(C(=O)c2ccc(N)c(C(=O)O)c2)n2ccccc12	106% and 97.6%	101%	102%	110%	105%	108%	97.6%	106%
CNC(=O)c1cc(Oc2ccc(NC(=O)Nc3cc(C(C)(C)C)nn3-c3ccc4ncccc4c3)c(F)c2)ccn1 [DCC-2036 (Rebastinib)]	28.3% and 35.4%	27.5%	11.8%	4.62%	1.63%	1.54%	3.03%	14%
CCc1cccc2c3c([nH]c12)C(CC)(CC(=O)O)OCC3 (stereo not drawn) [Etodolac (Lodine)]	99.4% and 101%	92.6%	89.7%	96.5%	93%	97.8%	86.8%	93.7%
